# Source: PubChem BioAssay AID602396 (The Scripps Research Institute Molecular Screening Center, 2012)
# In all, about 360,000 compounds went through this assay and about 460 (0.13%) were called active.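 Rule for the calls: active = inhibition above the mean inhibition of all tested compounds plus 3 SD (cut at about 73% in these data); inactive = the rest.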 The sample as a whole holds a higher share of actives than the screen did.
# Target: Nuclear receptor subfamily 5 group A member 2 (Homo sapiens) (UniProt O00482)
# Experiment: reduction of NR5A2-driven StAR reporter activity – cell-based, luminescence, HEK293T, StAR-luciferase reporter, primary screen (AID 602396);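 note: 0% = DMSO wells and 100% = reporter-only cells lacking LRH-1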
# Settings: LRH-1 transfected, 24 h, at 3.6 µM, hits give high values
# Nuclear receptor subfamily 5 group A member 2 (Homo sapiens), sequence (O00482 whole entry, looked up): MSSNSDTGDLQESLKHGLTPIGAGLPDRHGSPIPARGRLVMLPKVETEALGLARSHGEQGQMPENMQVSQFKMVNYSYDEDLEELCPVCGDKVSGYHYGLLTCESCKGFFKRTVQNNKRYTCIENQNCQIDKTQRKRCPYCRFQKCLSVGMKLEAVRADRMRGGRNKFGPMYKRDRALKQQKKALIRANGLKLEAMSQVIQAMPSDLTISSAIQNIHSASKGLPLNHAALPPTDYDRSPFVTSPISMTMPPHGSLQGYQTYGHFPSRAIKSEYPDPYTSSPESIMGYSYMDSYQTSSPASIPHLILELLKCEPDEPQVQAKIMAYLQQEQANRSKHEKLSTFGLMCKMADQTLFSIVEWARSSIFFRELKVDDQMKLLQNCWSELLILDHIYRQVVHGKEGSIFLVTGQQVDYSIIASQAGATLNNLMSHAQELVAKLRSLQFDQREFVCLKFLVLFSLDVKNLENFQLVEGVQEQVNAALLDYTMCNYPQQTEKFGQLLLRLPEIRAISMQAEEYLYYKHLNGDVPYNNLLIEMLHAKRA
row,Compound,inhibition
1,CC(C)(C)c1ccc(Oc2ccc(N)cc2)cc1,80.6% (active)
2,CCOc1ccc(Br)cc1S(=O)(=O)Nc1cccc(S(=O)(=O)N(CC)CC)c1,-37.2% (inactive)
3,c1cc(-c2ccc3[nH]ccc3c2)n2ccnc2c1,-8.26% (inactive)
4,COCCCN1C(=O)C(=O)/C(=C(/O)c2ccc(S(=O)(=O)N3CCOCC3)cc2)C1c1ccc(F)cc1 (stereo not drawn),9.93% (inactive)
5,O=C(NC1CCC(O)CC1)c1ccccc1OCc1ccc(F)cc1 (stereo not drawn),21.9% (inactive)
6,COc1ccc(SC[C@H](Cc2ccccc2)N2CCN(CCc3ccccc3)CCC2=O)cc1,-6.85% (inactive)
7,O=C(Nc1cccc(S(=O)(=O)N2CCCC2)c1)c1cncc(Br)c1,-0.97% (inactive)
8,O=C(Nc1ccc2c(c1)OCCO2)C(c1ccc(F)cc1)N1CCCCC1 (stereo not drawn),4.16% (inactive)
9,COc1ccc(S(=O)(=O)N2CCCCC2)cc1NC(=O)C1CC(=O)N(c2ccc3c(c2)OCCO3)C1 (stereo not drawn),8.99% (inactive)
10,Cn1c(N)c(C(=O)COC(=O)COc2ccc(Cl)cc2)c(=O)n(C)c1=O,4.34% (inactive)
11,CCOC(=O)CSC1=N/C(=C/c2ccc(-n3cncn3)cc2)C(=O)N1C(C)=O,11.2% (inactive)
12,CC(C)N(C)C(=O)CCc1nnc(CCc2c[nH]c3ccccc23)o1,18.1% (inactive)
13,COc1ccc(OC)c(NC(=O)c2ccc3c(c2)C(=O)N(c2ccc(OC(C)=O)cc2)C3=O)c1,15.1% (inactive)
14,CCNC(=O)NNC(=O)C1CC(c2cccs2)=NO1 (stereo not drawn),19.8% (inactive)
15,[2H]C(CCOS(N)(=O)=O)c1ccccc1 (stereo not drawn),3.1% (inactive)
16,CSc1nnc(C2CCCN(CC(=O)Nc3ccccc3N3CCOCC3)C2)n1C(C)C (stereo not drawn),-21.8% (inactive)
17,COc1ccccc1-n1nnnc1S(=O)(=O)Cc1ccc(Cl)cc1,47.7% (inactive)
18,C[C@H](NC(=O)C1CCN(S(=O)(=O)c2ccccc2)CC1)C(=O)NCc1ccccc1,-15.6% (inactive)
19,CN(C)S(=O)(=O)c1ccc(Oc2ccc(S(=O)(=O)N(C)C)cc2)cc1,26% (inactive)
20,CCC1OC(C2CC2)CC2=C1C(=O)OC(C)(C)O2 (stereo not drawn),-31.2% (inactive)
21,CC(c1cccnc1)N(CCN(C)C)C(=O)Nc1ccc(Cl)c(Cl)c1 (stereo not drawn),-1.18% (inactive)
22,Cn1cnc(S(=O)(=O)N2C[C@@H](O)COC[C@@H]3O[C@H](CC(=O)NC4CCC4)CC[C@H]32)c1,-18.2% (inactive)

row,Compound,inhibition
1,Cc1cc(C)cc(NS(=O)(=O)c2ccc(Oc3ncc(C(F)(F)F)cc3Cl)cc2)c1,3.47% (inactive)
2,CCCCn1c(N)c(N(CC)C(=O)c2ccccc2C(F)(F)F)c(=O)[nH]c1=O,-19.4% (inactive)
3,CC(=O)N1CCC(C(=O)OCc2ccc(Cl)cc2)(c2ccccc2)CC1,-12.7% (inactive)
4,CCC(=O)N(C)C(c1ccccc1Cl)c1nnnn1-c1c(C)cccc1C (stereo not drawn),1.16% (inactive)
5,COc1ccc(NC(=O)c2cccc3c2C(=O)N(CC2CCCO2)C3)cc1OC (stereo not drawn),-15.8% (inactive)
6,CC12CN(NC(=O)c3ccc(Cl)cc3)C3(C#N)CC1CCC23C (stereo not drawn),8.96% (inactive)
7,NS(=O)(=O)c1ccc(NC(=O)/C=C/c2ccccc2Cl)cc1,-11.9% (inactive)
8,COc1ccc(N2C(=O)C(O)C2c2ccc(C)cc2)cc1 (stereo not drawn),-10% (inactive)
9,Cc1cc(Nc2ccc(C)c(C)c2)n2ncnc2n1,18.7% (inactive)
10,CCc1c(O)cc2n(c1=O)-c1ccccc1C2(C)C,6.01% (inactive)
11,C[C@@H]1CN([C@@H](C)CO)C(=O)CCCn2cc(nn2)CO[C@H]1CN(C)S(=O)(=O)c1ccc(-n2cccn2)cc1,1.12% (inactive)
12,O=C(O)c1ccccc1C(=O)NC1=NN(c2ccccc2)CC1,-6.24% (inactive)
13,COC(=O)c1cccc(C(=O)N2CCC(CCC(=O)NCc3ccc(F)cc3)CC2)c1,11.6% (inactive)
14,C=CCn1c(CNS(=O)(=O)c2ccc(Br)cc2)nnc1SC,-25.5% (inactive)
15,COC1=CC(=O)OC(C)(c2ccccc2)C1 (stereo not drawn),-28% (inactive)
16,CCN(CC)S(=O)(=O)c1ccc(OC)c(NC(=O)CCc2c(C)noc2C)c1,8.03% (inactive)
17,CC(C)=NN1C(=O)c2ccccc2NC1(C)C,-62.5% (inactive)
18,NC(N)=N/N=C/c1ccc(OCc2ccc(Cl)cc2Cl)cc1,-0.41% (inactive)
19,COc1ccc(C2CC(=O)Oc3ccc(C(C)(C)C)cc32)cc1 (stereo not drawn),21.2% (inactive)
20,Cc1ccc(OS(=O)(=O)c2ccc(-c3csc(C)n3)s2)c(C)c1,-6.88% (inactive)
21,Cc1ccn2c(=O)nc(SCC(=O)NCc3ccc4c(c3)OCO4)nc2c1,-9.89% (inactive)
22,CC1C=CCC2C(=O)N(c3cccc(C(=O)N4CCCCCC4)c3)C(=O)C12 (stereo not drawn),6.85% (inactive)

row,Compound,inhibition
1,CCCCCCCC[n+]1cccc(C(=O)N2c3c(nc(N)[nH]c3=O)NC(C)C2C)c1 (stereo not drawn),4.18% (inactive)
2,COc1cc(OC)c2c(c1)OC(=O)CC2c1cc(OC)c(OC)c(OC)c1 (stereo not drawn),2.48% (inactive)
3,C=CCn1c(SCC(=O)c2c(N)n(C)c(=O)n(C)c2=O)nc2sc(CC)cc2c1=O,-16.9% (inactive)
4,Cc1cc(NC(=O)COC(=O)/C=C/c2ccc(C)o2)no1,-7.21% (inactive)
5,CN(CCc1ccccn1)C(=O)c1ccc(OC2CCN(Cc3ccccn3)CC2)cc1,-11.4% (inactive)
6,N=c1ccn(CC(=O)NC(N)=O)c2ccccc12,19.2% (inactive)
7,CCCOc1ccc(CN(CCO)CCO)cc1C(=O)OC,23.4% (inactive)
8,C=CCn1c2ccccc2c2nnc(SCc3[nH]c(=O)[nH]c3C(=O)CCCCC(=O)OCC)nc21,9.39% (inactive)
9,O=C(COC(=O)c1ncc(Cl)c(Cl)c1Cl)NCc1cccs1,-2.02% (inactive)
10,CC(=O)N1CCSc2ccc(S(=O)(=O)N3CCC(C)CC3)cc21,2.83% (inactive)
11,COc1cccc2c1C(=O)c1c(O)c3c(c(O)c1C2=O)CC(O)(C(C)=NNC(=O)c1ccc(Cl)c(Cl)c1)CC3OC1CC(N)C(O)C(C)O1 (stereo not drawn),95.6% (active)
12,COC(=O)C1=NN(c2ccccc2)C2C(=O)N(c3ccccc3OC)C(=O)C12 (stereo not drawn),10% (inactive)
13,Cn1cc(CNC(=O)c2ccc(OC3CCN(Cc4ccccn4)CC3)cc2)cn1,16.2% (inactive)
14,COC(=O)C(C(=O)Nc1cccc(Cl)c1C)C1CCCC1 (stereo not drawn),1.94% (inactive)
15,CC1(C)CC(=O)C=C(c2ccc3ncccc3c2)C1,47.8% (inactive)
16,CCCCCCNC(=O)O[C@]12C[C@@H](C(=O)OC)[C@@H](C(=O)OC)C[C@@]1(O)CN(S(=O)(=O)c1ccc(C)cc1)C2,-18% (inactive)
17,CCOC(=O)CN(C(=O)COc1nc(-c2ccccc2)cc(C)c1C#N)c1ccc(F)cc1,21.9% (inactive)
18,CCOCCCNC(=O)C(NC(=O)c1ccc(=O)[nH]c1)c1ccc(Cl)cc1 (stereo not drawn),11.9% (inactive)
19,Cc1cnc(C(=O)Oc2cccc(Cl)c2Cl)cn1,10.5% (inactive)
20,COc1ccc(NC(=O)/C(Cl)=C(/Cl)S(=O)Cc2ccc(C)cc2)cn1 (stereo not drawn),87.2% (active)
21,CCOC(=O)c1sc(N(Cc2ccccc2)C(=O)CN2C(=O)CN(C)C2=O)nc1C,-6.11% (inactive)
22,COc1ccccc1-n1ccnc(SCC(=O)NC2CCCCC2)c1=O,1.62% (inactive)

row,Compound,inhibition
1,CC(C)(C)Nc1nc(-c2ccccn2)nc2ccccc12,85% (active)
2,c1ccc(-c2nccc(-c3ccc(-n4cnc5ccccc54)cc3)n2)nc1,5.78% (inactive)
3,CCCNC(=O)C1(C)CCCN(C(=O)c2cccc(OC(C)=O)c2C)C1 (stereo not drawn),-0.02% (inactive)
4,CC1(C)C(=O)C2(CCCCC2)C(=O)OC1c1cccs1 (stereo not drawn),5.23% (inactive)
5,CCC(c1nnnn1-c1ccc2c(c1)OCCO2)N1CCN(c2ccc(C(F)(F)F)cn2)CC1 (stereo not drawn),-0.51% (inactive)
6,C[n+]1cc(-c2ccccc2)oc1-c1ccccc1,-30.6% (inactive)
7,Cc1ccc(S(=O)(=O)N2C3C=CC(C3)C2C(=O)O)cc1 (stereo not drawn),-13.6% (inactive)
8,CC1CCCCC1NC(=O)CO/N=C/c1ccc(OC(F)F)cc1 (stereo not drawn),6.95% (inactive)
9,CCOC(=O)N1CCN(S(=O)(=O)c2cc3c(cc2C)NC(=O)CO3)CC1,12.8% (inactive)
10,COc1ccc(C)cc1NC(=O)CSc1cccc[n+]1[O-],-14.4% (inactive)
11,CC1(C)CC(N2CCN(C(c3ccccc3)c3ccccc3)CC2)=CC(=[N+]2CCCCC2)C1,91.7% (active)
12,Cc1ccc(CNC(=O)C2CCCN2S(=O)(=O)c2ccc3c(c2)C(C)(C)C(=O)N3C)cc1 (stereo not drawn),4.35% (inactive)
13,Cc1cc(CNCc2c(C(=O)N(C)Cc3ccccc3)nc3ccccn23)nn1C,12.7% (inactive)
14,COc1ccccc1-c1oc2ccccc2c1C#CCCCCO,-10.4% (inactive)
15,Cn1c(N)cc(-c2ccc(F)cc2)c(C#N)c1=O,6% (inactive)
16,CC1CCCCC1NC(=O)NC(=O)COC(=O)C1=NN(c2ccccc2)C(=O)CC1 (stereo not drawn),-11.1% (inactive)
17,CCC(C)(C)NC(=O)C(c1cccn1C)N(Cc1ccc(C)cc1)C(=O)Cn1nnc2ccccc21 (stereo not drawn),22.9% (inactive)
18,O=C(COC(=O)Cc1ccc(Br)cc1)Nc1c(F)c(F)c(F)c(F)c1F,1.54% (inactive)
19,Cc1cccc(N2CCN(C(=O)c3cc4c(=O)[nH]c5ccccc5c4n3C)CC2)c1C,11.6% (inactive)
20,CCc1cc(=O)oc2cc(C)cc(OC(C)C(=O)O)c12 (stereo not drawn),6.8% (inactive)
21,CCN(CC(=O)NCc1cccs1)C(=O)c1ccc(OC)c(S(=O)(=O)N2CCOCC2)c1,-9.13% (inactive)
22,CCn1nc(C(=O)NNS(=O)(=O)c2cc(/C=C/C(=O)O)cc(OC)c2OC)c2ccccc2c1=O,11.4% (inactive)
